Laboratory results as given in PubChem BioAssay.
Active and inactive are the calls of the source.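 How the source made its calls: active means normalized viability below 100% at a tested concentration; inactive means the rest.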

Assay: drug combination growth inhibition, ovarian cancer – cell-based, oncology-focused library, rucaparib conditional, profiling panel (AID 1508598)
Conditions: patient-derived ovarian cancer cells, CellTiter-Glo viability, 144 h, active compounds read low
[1] = at 0.000305 µM, OCI-C5x cells, with rucaparib 10 µM, 100% = cells with rucaparib alone
[2] = at 0.000305 µM, OCI-C5x cells, without rucaparib
[3] = at 0.000305 µM, OCI-P5x cells, with rucaparib 20 µM, 100% = cells with rucaparib alone
[4] = at 0.000305 µM, OCI-P5x cells, without rucaparib
[5] = at 0.00122 µM, OCI-C5x cells, with rucaparib 10 µM, 100% = cells with rucaparib alone
[6] = at 0.00122 µM, OCI-C5x cells, without rucaparib
[7] = at 0.00122 µM, OCI-P5x cells, with rucaparib 20 µM, 100% = cells with rucaparib alone
[8] = at 0.00122 µM, OCI-P5x cells, without rucaparib
[9] = at 0.00488 µM, OCI-C5x cells, with rucaparib 10 µM, 100% = cells with rucaparib alone
[10] = at 0.00488 µM, OCI-C5x cells, without rucaparib
[11] = at 0.00488 µM, OCI-P5x cells, with rucaparib 20 µM, 100% = cells with rucaparib alone
[12] = at 0.00488 µM, OCI-P5x cells, without rucaparib
[13] = at 0.0195 µM, OCI-C5x cells, with rucaparib 10 µM, 100% = cells with rucaparib alone
[14] = at 0.0195 µM, OCI-C5x cells, without rucaparib
[15] = at 0.0195 µM, OCI-P5x cells, with rucaparib 20 µM, 100% = cells with rucaparib alone
[16] = at 0.0195 µM, OCI-P5x cells, without rucaparib
[17] = at 0.0781 µM, OCI-C5x cells, with rucaparib 10 µM, 100% = cells with rucaparib alone
[18] = at 0.0781 µM, OCI-C5x cells, without rucaparib
[19] = at 0.0781 µM, OCI-P5x cells, with rucaparib 20 µM, 100% = cells with rucaparib alone
[20] = at 0.0781 µM, OCI-P5x cells, without rucaparib
[21] = at 0.313 µM, OCI-C5x cells, with rucaparib 10 µM, 100% = cells with rucaparib alone
[22] = at 0.313 µM, OCI-C5x cells, without rucaparib
[23] = at 0.313 µM, OCI-P5x cells, with rucaparib 20 µM, 100% = cells with rucaparib alone
[24] = at 0.313 µM, OCI-P5x cells, without rucaparib
[25] = at 1.25 µM, OCI-C5x cells, with rucaparib 10 µM, 100% = cells with rucaparib alone
[26] = at 1.25 µM, OCI-C5x cells, without rucaparib
[27] = at 1.25 µM, OCI-P5x cells, with rucaparib 20 µM, 100% = cells with rucaparib alone
[28] = at 1.25 µM, OCI-P5x cells, without rucaparib
[29] = at 5 µM, OCI-C5x cells, with rucaparib 10 µM, 100% = cells with rucaparib alone
[30] = at 5 µM, OCI-C5x cells, without rucaparib
[31] = at 5 µM, OCI-P5x cells, with rucaparib 20 µM, 100% = cells with rucaparib alone
[32] = at 5 µM, OCI-P5x cells, without rucaparib

Measured: viability

C=C1/C(=C/C=C2\CCC[C@@]3(C)[C@H]2CC[C@H]3[C@H](C)/C=C/[C@@H](C)C(C)C)C[C@H](O)C[C@@H]1O
active: [1] 99.9% | [2] 95% | [5] 97.2% | [6] 100% | [8] 99.9% | [9] 94% | [17] 97.1% | [21] 96.7% | [22] 96.6% | [27] 98.4%
inactive: [3] 101% | [4] 100% | [7] 105% | [10] 104% | [11] 105% | [12] 102% | [13] 103% | [14] 100% | [15] 102% | [16] 102% | [18] 100% | [19] 105% | [20] 101% | [23] 107% | [24] 104% | [25] 101% | [26] 102% | [28] 103% | [29] 120% | [30] 111% | [31] 111% | [32] 103%

CC1(C)C=C(CN2C/C(=C/c3ccc(F)cc3)C(=O)/C(=C/c3ccc(F)cc3)C2)C(C)(C)N1O
active: [3] 90.6% | [4] 90.1% | [7] 80% | [8] 81.9% | [11] 74.5% | [12] 83.8% | [15] 71% | [16] 81.9% | [23] 96.7% | [31] 55.9% | [32] 97.4%
inactive: [1] 136% | [2] 110% | [5] 117% | [6] 106% | [9] 131% | [10] 112% | [13] 127% | [14] 112% | [17] 124% | [18] 117% | [19] 102% | [20] 106% | [21] 125% | [22] 109% | [24] 103% | [25] 127% | [26] 118% | [27] 102% | [28] 105% | [29] 124% | [30] 115%
